Data from PubChem BioAssay AID2094 (Broad Institute, 2009).
Among all 300,000 compounds or so, about 1,200 (0.4%) were called active. For the sample, actives were picked, then their nearest neighbours and some compounds at random. Values without a mark were called inactive. Rule as the data show it: active = activity change below about -75% (passing the limit was not always enough); inconclusive = no clear call, values can overlap the other calls.

Experiment: Vibrio harveyi AI-2 quorum sensing modulators, primary screen, JMH597 strain, luminescence/OD600 ratio (AID 2094);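 also: luminescence divided by OD600 gain over 9 h not by final OD600 alone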
Conditions: Vibrio harveyi JMH597 AI-2 luminescence/OD600 ratio, 9 h; at 7.5 µM; stronger effect = lower value; 0 = neutral-control median; strain lacks LuxN and CqsS sensors

In order of falling activity change:
1. C/C=C/C(=O)OCc1csc(CC(=O)Nc2ccccc2C)n1  48.5%
2. CCc1cccc(NC(=O)CCCN2C(=O)C(c3ccccc3)Oc3cccnc32)c1 (stereo unspecified)  34.6%
3. O=C(Nc1ccccc1Cl)Nc1cccc2cccnc12  24.3%
4. CC(=O)c1ccc(S(=O)(=O)N(C)CCCC(=O)N(C)Cc2ccccc2F)cc1  21.5%
5. CCOc1ccc(-n2c(SCC(=O)Nc3ccc(OC)cc3)nc3sc4c(c3c2=O)CCN(C)C4)cc1  20.9%
6. CCCCCCNCCn1cnc2c(N)ncnc21  19.1%
7. CC1(C)C/C(=N/Nc2ccc([N+](=O)[O-])cc2[N+](=O)[O-])C(C)(C)O1  18.5%
8. COc1ccc(C)cc1N(CC(=O)NC(C)c1ccccc1)S(C)(=O)=O (stereo unspecified)  17.3%
9. Cc1csc(OCC(=O)Nc2ccc(C)c(C)c2)n1  15.5%
10. CCC(NC(=O)c1cc(COc2ccc(F)c(F)c2)on1)c1ccncc1 (stereo unspecified)  14%
11. COCC(=O)N1CCCC(C(=O)c2ccc(C(F)(F)F)cc2)C1 (stereo unspecified)  13.4%
12. Cc1nnc(NC(=O)/C=C/c2ccco2)s1  12.9%
13. CC(OC(=O)CNS(=O)(=O)/C=C/c1ccccc1)C(=O)Nc1ccc(S(=O)(=O)N2CCCC2)cc1 (stereo unspecified)  11.2%
14. O=C(Nc1ccccc1)c1ccco1  10.6%
15. Cc1cccnc1CC(C)NC(=O)c1cc(COc2cncc(Cl)c2)on1 (stereo unspecified)  10.5%
16. O=C(Nc1ccc(O)cc1)c1ccc(NC(=O)c2ccco2)cc1  7.66%
17. O=C(/C=C/c1ccco1)Nc1cccc(-c2nc3ccccc3[nH]2)c1  4.93%
18. Cc1ccc(-c2cc(C(=O)N3CCc4ccccc4C3)no2)cc1  4.44%
19. O=C(CC1SC(=Nc2ccccc2)N(Cc2ccccn2)C1=O)Nc1cccc(Cl)c1 (stereo unspecified)  3.68%
20. O=C(c1cc(-c2ccc(O)cc2)on1)N1CCOCC1  2.48%
21. O=C(Cc1ccc2c(c1)CCCC2)Nc1ccccc1Cl  -3.68%

With O=C(/C=C/c1ccco1)Nc1ccc(Oc2ccccc2)cc1 the activity change was -83.2% (active).
For O=C(Nc1ccc(Oc2ccccc2)cc1)c1ccco1, the activity change was -96.6% (active).
For O=C(c1cc(-c2cccc(O)c2)on1)N1CCc2ccccc2C1, the activity change was -84.1% (active).
For O=C(Nc1ccccc1Cl)/C(Cl)=C(\Cl)S(=O)c1ccccc1 (stereo unspecified), the activity change was -84.8% (active).
For CC(=O)c1cccc(OCc2cc(C(=O)NC(C)Cc3cccnc3)no2)c1 (stereo unspecified), the activity change was -85.8% (active).
